The source of these data is PubChem BioAssay.

Values without a mark were called inactive. No rule for the calls is given here.

In the experiment the target is Pantothenate synthetase (Mycobacterium tuberculosis (strain ATCC 25618 / H37Rv)) (UniProt P9WIL5). Briefly: Recombinant Mtb pantothenate synthetase (PanC) inhibitors, coupled enzyme, confirmatory (AID 375).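 Also: 0% = full reaction with vehicle and 100% = no enzyme background.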 The settings on record: coupled enzyme assay; at 10 µM, stronger effect = higher value.
Pantothenate synthetase (Mycobacterium tuberculosis (strain ATCC 25618 / H37Rv)), sequence (P9WIL5 whole entry, looked up): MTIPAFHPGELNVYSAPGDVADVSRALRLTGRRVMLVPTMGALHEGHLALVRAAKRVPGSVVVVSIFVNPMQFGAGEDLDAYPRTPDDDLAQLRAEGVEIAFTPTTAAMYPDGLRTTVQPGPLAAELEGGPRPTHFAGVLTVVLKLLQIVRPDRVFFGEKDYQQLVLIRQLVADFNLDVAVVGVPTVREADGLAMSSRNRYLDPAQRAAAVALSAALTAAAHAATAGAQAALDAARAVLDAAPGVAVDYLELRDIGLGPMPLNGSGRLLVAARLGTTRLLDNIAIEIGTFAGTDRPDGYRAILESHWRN
Regarding `Cc1ccc(NC(=O)CCC(=O)OCC(F)(F)C(F)F)cc1`, the inhibition (commonly the change of the read-out against control, counted positive when it falls) was 0%.

In the case of `CCCN1Cc2cccc(C(=O)NCc3cccs3)c2C1=O`, the inhibition is 0%.

Regarding `CC(C)(C)NC(=O)C(c1ccco1)N(C(=O)Cn1nnc(-c2ccc(F)cc2)n1)c1ccccc1` (stereo not given), the inhibition was 0%.

Turning to `CCN(C1CCCCC1)S(=O)(=O)c1ccc(S(=O)(=O)N2CCN(CCC#N)CC2)cc1`, the inhibition was 0%.

`COc1cc2c(cc1OC)CN(C(=O)CSc1nc3[nH]ncc3c(=O)n1-c1ccccc1)CC2`: the inhibition is 2%.

Take `Oc1ccc(N2CCN(C(c3cccnc3)c3nnnn3Cc3ccccc3)CC2)cc1` (stereo not given): the inhibition was 0%.

With `COC(=O)CN(c1ccc2c(c1)OCO2)S(C)(=O)=O`, the inhibition is 4%.

As to `CCN(CC)c1ccc(C(=O)n2cnc3ccccc32)cc1`, the inhibition is 4%.

For `COC(=O)Cc1c(C)c2ccc(OCC(=O)N3CCOCC3)cc2oc1=O`, the inhibition was 0%.

On to `O=C(CCC(=O)N1CCc2ccccc2C1)N1CCN(S(=O)(=O)c2ccccc2)CC1`, for which the inhibition is 0%.

Consider `Cc1ccc(N2CCN(C(=O)c3ccccc3)CC2)c(C)c1`, for which the inhibition is 1%.

As for `CCOC(=O)C1=C(C)NC(SC(C)=O)=NC1c1ccc(OC(C)=O)c(OC)c1` (stereo not given), the inhibition is 4%.

In the case of `O=C(NCc1nc2ccccc2[nH]1)c1ccco1`, the inhibition is 0%.

For the compound `CC(=O)NCC(=O)N(Cc1ccco1)C1(C(=O)NC2CCCCC2)CCCCC1`, the inhibition is 0%.

With `C/C=C(\C)c1nnc(NC(=O)C(C)C)s1`, the inhibition was 1%.

On to `COc1ccc(OC)c(C(=O)c2coc3ccc(O)c(CN4CCOCC4)c23)c1`, for which the inhibition is 0%.

With `CCn1cc(C(=O)N2CCOCC2)c(=O)c2cc(S(=O)(=O)N(C)C3CCCCC3)ccc21`, the inhibition was 0%.

`O=C1CC(N2CCN(c3ccc(Cl)c(Cl)c3)CC2)C(=O)N1` (stereo not given): the inhibition was 0%.

`O=C(CSCc1ccc(F)cc1)NC1CCCC1`: the inhibition is 0%.

On to `CCCNC(=O)NC(C(=O)OC)C12CC3CC(CC(C3)C1)C2` (stereo not given), for which the inhibition was 3%.

Consider `CC(=O)c1c(C)nn(CC(O)COc2ccc3c(c2)CCC3)c1C` (stereo not given), for which the inhibition is 0%.

Consider `ON1C2CCCCC2N(O)C1c1c(F)c(F)c(F)c(F)c1F` (stereo not given), for which the inhibition is 7%.

For the compound `COc1ccccc1C(=O)n1nc(-c2ccc(Cl)cc2)nc1N`, the inhibition was 3%.

On to `COc1ccc(CC(NC(C)=O)C(=O)NC2CCN(c3nc(C)cc(C)c3C#N)CC2)c(OC)c1` (stereo not given), for which the inhibition is 0%.

With `c1ccc(CN2C3=NCCCN3c3ccccc32)cc1`, the inhibition is 0%.

Take `CCCCNC(=O)CN(C1CCCCC1)S(C)(=O)=O`: the inhibition was 8%.

`Cc1nc(-c2cccc(-c3noc(C)n3)c2)no1`: the inhibition is 0%.

For `CN1C(=O)C2(NCCc3c2[nH]c2ccccc32)c2ccccc21` (stereo not given), the inhibition is 1%.

In the case of `CC(=O)N1c2c(cc(Br)cc2S(=O)(=O)N2CCN(c3ccccn3)CC2)CC1C` (stereo not given), the inhibition is 0%.

Turning to `O=C(Nc1ccc2oc(Cc3ccc(Cl)cc3)nc2c1)c1cccnc1`, the inhibition is 0%.

On to `Cc1nc2nc(SCC(=O)NCc3ccco3)nn2c(C)c1Cc1ccccc1`, for which the inhibition was 0%.

For `CCN(CC)c1ccc2c(c1)CCCN2`, the inhibition is 3%.

With `COC(=O)Nc1nc2ccc(Sc3ccccc3)cc2[nH]1`, the inhibition was 8%.

Consider `CN1C(=O)CC(N2CCC(C(N)=O)(N3CCCCC3)CC2)C1=O` (stereo not given), for which the inhibition is 0%.

Turning to `COCCCn1nnnc1SCC(=O)Nc1nc(C)c(C)s1`, the inhibition was 0%.

For `CCOC(=O)CNC(=O)Nc1ccccc1C(=O)OC`, the inhibition was 6%.

For `CC1(C)CN=C(N2CCN(c3ncnc4sc5c(c34)CCCC5)CC2)S1`, the inhibition is 0%.

For the compound `CCC(=O)Nc1ccc(Cl)c(NC(=O)C(C)C)c1`, the inhibition is 3%.

Turning to `O=C(OCC(=O)N1CCCCCC1)c1cccs1`, the inhibition was 0%.

Take `Cc1cccc(N2CCN(C(=O)Cn3ccc4ccccc4c3=O)CC2)c1C`: the inhibition was 0%.
